This is a sample that favours compounds with a hit; in the whole collection about 12% have one here.
ALDH1A1 block = ALDH1A1 (human) enzyme inhibition | hit rate 7.3% among 220,000 | Purified ALDH1A1, NADH fluorescence, propionaldehyde substrate | AID 1030 | P00352 | Potency, µM (doses to about 75.3 µM), without a hit: at the highest dose activity, negative = inhibition, actives largely listed as inhibitors; active means well fitted inhibition curve with a large enough effect, not every such curve was filed as active; inconclusive means small, poorly fitted or top-dose-only effect, or another doubt; inactive means no such curve, though single readings can be large or run the other way;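 further: plate controls were no enzyme wells and a reference inhibitor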
VP16 counter = Gal4-VP16 reporter inhibition counter-screen | Drosophila S2 Gal4-VP16 UAS-luciferase, luminescence, 20 h | Potency, µM (doses to about 53.6 µM), for inactives: at the top dose activity, negative = inhibition, actives largely listed as inhibitors | hit rate 3.5% among 310,000;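 further: Gal4-VP16 expression switched on by copper sulfate through the metallothionein promoter; nearly all actives have a fitted effect of over 50% in size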
Sfp inh = inhibitors of Bacillus subtilis Sfp phosphopantetheinyl transferase. Q9F4F7. Biochemical Sfp PPTase activity, qHTS. Potency, µM, without a hit: largest response in the series, negative = inhibition, usual class: inhibitors. hit rate 3.5% among 310,000;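 further: the enzyme is Sfp with the accession as filed and its product quenches rhodamine fluorescence; 0% = enzyme reaction without inhibitor and -100% = no enzyme wells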
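Sfp 15 nM + cpd, 15 min RT; start w/ rhodamine-CoA 5 uM, BHQ-2-YbbR 12.5 uM (final); 50 mM Hepes pH 7.6, 10 mM MgCl2, 0.01% NP-40, 0.01% BSA; read 525/598 nm at 0 and 30 min.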
PLK1 PBD block = inhibitors of human PLK1 polo-box domain binding; P53350; Potency, µM, for inactives: max response, negative = inhibition, most hits filed as inhibitors; AID 720504; hit rate 2.8% among 360,000; Plk1 PBD binding of FITC phosphopeptide, fluorescence polarization; further: series mostly up to about 57 µM; nearly all actives have a fitted effect of over 65% in size
RORgamma inh = ROR gamma (mouse) transcription inhibition. P51450. Drosophila S2 Gal4-RORgamma UAS-luciferase reporter, 20 h. Potency, µM (series often up to 53.6 µM), inactives show at the top dose activity change, negative = inhibition, hits mostly inhibitors. hit rate 5.4% among 310,000; further: nearly all actives have a fitted effect of over 60% in size
Target sequence (P51450 whole entry, looked up, the tested form may be a part): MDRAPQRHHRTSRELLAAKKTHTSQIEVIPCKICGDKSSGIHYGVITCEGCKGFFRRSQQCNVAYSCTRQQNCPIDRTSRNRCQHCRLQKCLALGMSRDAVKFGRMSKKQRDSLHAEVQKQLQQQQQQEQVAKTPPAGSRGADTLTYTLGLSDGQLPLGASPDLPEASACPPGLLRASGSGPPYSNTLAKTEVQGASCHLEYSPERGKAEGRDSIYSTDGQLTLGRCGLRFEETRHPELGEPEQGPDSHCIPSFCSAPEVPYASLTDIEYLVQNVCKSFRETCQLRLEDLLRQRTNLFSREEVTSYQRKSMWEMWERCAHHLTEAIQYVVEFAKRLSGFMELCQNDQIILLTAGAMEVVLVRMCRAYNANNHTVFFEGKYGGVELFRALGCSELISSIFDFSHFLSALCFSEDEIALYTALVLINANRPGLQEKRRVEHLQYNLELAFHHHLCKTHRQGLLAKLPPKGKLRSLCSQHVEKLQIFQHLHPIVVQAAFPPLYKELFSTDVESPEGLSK
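In this cell-based reporter format, copper sulfate (700 uM final) drives Gal4–ROR gamma fusion expression from a metallothionein promoter in Drosophila Schneider cells; compounds preincubated 1 hr, reporter read after 20 hr at ambient temperature.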
* marks the source's active call; other numbers are inactive results; [ ] = remark or other dose. Unless noted, the call rests on the fitted dose curve; in most records, active means well fitted curve in the direction sought with a large enough effect; inconclusive means small, poorly fitted or top-dose-only effect, or another doubt; inactive means no such curve, though single readings can be large; an effect the other way counts as inactive or inconclusive. Unless noted, on the % scale 0 is the no-effect control and ±100 the full control effect; potency means the concentration at half of the fitted maximal effect.

CC(C)(C)OC(=O)N1CCC[C@H]1C(=O)N1CCC[C@H]1C(=O)NCc1ccc(F)cc1F was read as PLK1 PBD block 3.8%.
For COc1ccccc1C1=Nn2c(nnc2-c2ccccc2OC)SC1 the results were VP16 counter inconclusive, Sfp inh 3.0% and RORgamma inh -50.5%.
Nc1nc2ccccc2n1/N=C/c1ccc(-c2ccccc2)o1 was read as ALDH1A1 block 3.5%, VP16 counter inconclusive, Sfp inh -21.2%, PLK1 PBD block -6.2% and RORgamma inh 7.94µM*.
`CC(C)c1ccccc1-n1c(SCc2cc(=O)oc3ccc4ccccc4c23)nnc1-c1cccnc1` gave ALDH1A1 block 6.2%, VP16 counter inconclusive, Sfp inh inconclusive, PLK1 PBD block inconclusive and RORgamma inh inconclusive.
CN(CC(=O)Nc1ccccc1Sc1ccccc1)Cc1nc2ccccc2c(=O)[nH]1 was read as ALDH1A1 block inconclusive, VP16 counter 3.55µM*, Sfp inh -8.9%, PLK1 PBD block -6.6% and RORgamma inh 0.447µM*.
For COC(=O)/C=C1\N/C(=N\c2nc(C)cc(C)n2)N(c2ccc(C)c(C)c2)C1=O the results were ALDH1A1 block -15.7%, VP16 counter inconclusive, Sfp inh -12.3%, PLK1 PBD block 5.1% and RORgamma inh 11.2µM*.
O=c1[nH]c(-c2ccc(F)cc2)nc2c1sc(=S)n2-c1ccccc1 was read as ALDH1A1 block inconclusive, VP16 counter -26.8%, Sfp inh -10.8%, PLK1 PBD block inconclusive and RORgamma inh inconclusive.
Screening Cc1nc2scc(C)n2c(=O)c1S(=O)(=O)NC(C)c1ccccc1 (stereo not drawn) returned VP16 counter -1.2%, Sfp inh 12.6%, PLK1 PBD block 18.9µM* and RORgamma inh -4.4%.
C[C@H](NC(=O)c1nc[nH]c1C(=O)NCC(=O)OC(C)(C)C)C(=O)OC(C)(C)C was read as VP16 counter inconclusive, Sfp inh 2.8%, PLK1 PBD block -10.8% and RORgamma inh 12.6µM*.
`c1ccc(CN2C3=NCCN3c3ccccc32)cc1` gave ALDH1A1 block -3.8%, VP16 counter -5.3%, Sfp inh inconclusive, PLK1 PBD block -5.3% and RORgamma inh -21.7%.
O=C(O)c1cc(-c2ccc(-c3c(-c4ccc5c(c4)OCO5)noc3-c3ccsc3)cc2)nc2ccccc12 was read as VP16 counter 2.6%, Sfp inh -7.4%, PLK1 PBD block 16.8µM* and RORgamma inh inconclusive.
For Fc1ccc(CNC(=S)NC2CCCCC2)cc1 the results were ALDH1A1 block 3.5%, VP16 counter 11.2µM*, Sfp inh 12.1%, PLK1 PBD block inconclusive and RORgamma inh 5.01µM*.
COc1ccccc1NC(=S)NCCc1c[nH]c2ccccc12 was read as ALDH1A1 block 2.7%, VP16 counter inconclusive, Sfp inh -2.1%, PLK1 PBD block 3.36µM* and RORgamma inh 14.1µM*.
CCOc1ccc(Cc2n[nH]c(=S)n2Cc2ccccc2)cc1 was read as ALDH1A1 block inconclusive, VP16 counter -21.3%, Sfp inh 2.4%, PLK1 PBD block -14.2% and RORgamma inh 4.47µM*.
Screening Fc1cccc2sc(Nc3nc4ccccc4s3)nc12 returned ALDH1A1 block inconclusive, VP16 counter 7.08µM*, Sfp inh 5.7%, PLK1 PBD block -4.5% and RORgamma inh 4.47µM*.
Cc1noc(C)c1C(=O)N1CCC2(CC1)CCN(c1ccncc1)CC2 was read as ALDH1A1 block inconclusive, VP16 counter 9.7%, Sfp inh 6.5% and RORgamma inh -14.9%.
For CSc1nc2nc3c(cn2n1)C(=O)CC(c1ccccc1)C3 (stereo not drawn) the results were ALDH1A1 block inconclusive, VP16 counter 5.5%, Sfp inh 6.2%, PLK1 PBD block -8.5% and RORgamma inh -32.9%.
COc1ccc(C(=O)NNC(=S)NC(=O)c2cc(-c3ccccc3)nc3ccccc23)cc1 was read as ALDH1A1 block -12.1%, VP16 counter inconclusive, Sfp inh 10.8%, PLK1 PBD block inconclusive and RORgamma inh 10µM*.
Screening O=C(CN1CCN(c2ccccc2O)CC1)Nc1cc([N+](=O)[O-])ccc1Cl returned ALDH1A1 block 22.4µM*, VP16 counter -11.9%, Sfp inh 0.9%, PLK1 PBD block -8.4% and RORgamma inh -20.7%.
Screening O=C(O)/C(=C\c1cn(-c2ccccc2)nc1-c1ccc(Cl)cc1)NC(=O)c1ccccc1 returned VP16 counter -3.6%, Sfp inh 28.8%, PLK1 PBD block -15.2% and RORgamma inh 5.9%.
Cc1nnsc1C(=O)NC1CCCc2c1cnn2-c1ccc(C(C)(C)C)cc1 (stereo not drawn) was read as VP16 counter 6.31µM*, Sfp inh 4.2%, PLK1 PBD block 1.0% and RORgamma inh -37.4%.
Screening C=CCNc1cnn(-c2ccc(C)cc2)c(=O)c1Sc1ccc(C)cc1 returned ALDH1A1 block 10µM*, VP16 counter 0.3%, Sfp inh 1.8%, PLK1 PBD block -0.9% and RORgamma inh -36.5%.
For O=C(NC(O)C(=O)c1ccc(F)cc1)c1ccc(F)cc1 (stereo not drawn) the results were VP16 counter 28.7%, Sfp inh -0.9%, PLK1 PBD block 0.4% and RORgamma inh 24.9%.
`O=C(O)CCCC/C=C(\c1ccccc1)c1cccnc1` gave VP16 counter -1.0%, Sfp inh -9.0% and RORgamma inh -15.4%.
Screening CCC1CCCCN1C(=O)CSc1nnc(-c2ccc(Cl)cc2)o1 (stereo not drawn) returned ALDH1A1 block 5.4%, VP16 counter 4.7%, Sfp inh -4.6%, PLK1 PBD block -3.1% and RORgamma inh -1.5%.
Screening CCCN1CCN(C(c2cc3cc(OCC)ccc3[nH]c2=O)c2nnnn2C2CCCCC2)CC1 (stereo not drawn) returned ALDH1A1 block inconclusive, VP16 counter 0.0%, Sfp inh -4.5%, PLK1 PBD block -9.9% and RORgamma inh -0.3%.

Screens deposited in PubChem by National Center for Advancing Translational Sciences (NCATS).
